The structures appear in SMILES notation. This is part of a sample that, as a whole, favours compounds with a hit. Of some 83,000 tested, about 20% had one in any assay.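 Assay: single dose, 48 h. Readout: percent growth (0 = no net growth; negative = cell death). Active: <10.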 Calls of active or inactive are those of the source.

For this experiment, the system named is HL-60(TB) leukemia. In words: NCI-60 one-dose screen, 48 h (100 = growth as untreated, 0 = no growth, -100 = all killed). The note with it: 10 µM unless noted.
With `CN(C)c1ccc(/C=C/C(=O)c2ccccc2)cc1`, the growth is 66.7% (inactive).

As to `Cc1ccc2c(-c3cc(-c4ccccc4)nc(N)c3C#N)cc(=O)oc2c1`, the growth is 117% (inactive).

Turning to `O=C1/C(=C/C(Cl)=C/c2ccccc2)SC(=S)N1CCc1ccc(O)cc1`, the growth was -7.15% (active).

For `O=c1cc(-c2ccccc2)nc(SCc2nc3cc(Cl)c(Cl)cc3[nH]2)[nH]1`, the growth is 101% (inactive).

For `CC(CN1CCCCC1)C(=O)c1ccccc1` (stereo not given), the growth was 103% (inactive).

As to `COC(=O)c1cc2oc(/C=N\NC(=O)c3cc4oc(C)c(C)c4[nH]3)cc2[nH]1`, the growth was 103% (inactive).

On to `C#CC#CC#CC#CC#CC#CC#CC#CC[C@H]1OC[C@@H](COC(=O)O[C@@H](C(=O)O[C@H]2C[C@@]3(O)[C@@H](OC(=O)c4ccccc4)[C@@H]4[C@]5(OC(C)=O)CO[C@@H]5C[C@H](O)[C@@]4(C)C(=O)[C@H](OC(C)=O)C(=C2C)C3(C)C)[C@@H](NC(=O)c2ccccc2)c2ccccc2)O1`, for which the growth is 6.5% (active).

`COc1ccc(-c2nc3ccccn3c2/C=C/C(=O)c2cc(OC)c(OC)c(OC)c2)cc1OC`: the growth was 9.67% (active).

Take `COc1cc(/C(C#N)=C/c2nc3c(N4CCOCC4)nc(Cl)nc3n2C)cc(OC)c1OC`: the growth is -29% (active).

For `CCCCCCCCCCCCCC(=O)C(C)N` (stereo not given), the growth was 14.6% (inactive).

Consider `Cn1ncc2c(Nc3ccccc3Cl)nc(Cl)nc21`, for which the growth is 96.1% (inactive).

For `COc1ccc2c(c1)oc1c(C)c3c(c(C)c12)C(=O)N(Nc1ccccc1)C3=O`, the growth was 107% (inactive).

In the case of `CNCc1cccc2c1OCCOCCOCCNS(=O)(=O)c1ccc(cc1)-c1cnc(N)c(n1)C(=O)N2`, the growth was -10.8% (active).

As to `NCCCN(CCCN)CCCNCc1c2ccccc2c(CNCCCN(CCCN)CCCN)c2ccccc12`, the growth is 100% (inactive).

`COc1ccc2c(c1)C(CC(=O)NN)CCC2` (stereo not given): the growth was 113% (inactive).

Turning to `CN1CCN(Cc2ccc(NC(=O)c3cncc(C#Cc4cnn5ccccc45)c3)cc2C(F)(F)F)CC1`, the growth was -21.3% (active).

Consider `COc1ccc(C(=O)/C=C/c2cc(C(=O)c3cc(OC)c(OC)c(OC)c3)ccc2OC)cc1`, for which the growth was 75.3% (inactive).

Consider `CCCCCCCCCCCC1=NCCCN1CCCC`, for which the growth is 104% (inactive).

Regarding `CCS(=O)(=O)c1ncnc2nc[nH]c12`, the growth was 101% (inactive).

On to `CC(=O)C1C(=O)C(=O)N(c2ccc(Cl)c(Cl)c2)C1=O` (stereo not given), for which the growth was 98.6% (inactive).

Turning to `CN(C)c1ccc(/C=C\C2=[N+](C)c3ccccc3C2(C)C)cc1`, the growth is 22.9% (inactive).

Regarding `COC(=O)c1cc([N+](=O)[O-])cc([N+](=O)[O-])c1Cl`, the growth is 55.4% (inactive).

Regarding `COc1cc2cc(Oc3ccc(NC(=O)c4cc(C(F)(F)F)cc(C(F)(F)F)c4)cc3)c(C)nc2cc1OC`, the growth is 50.4% (inactive).

As to `O=c1nc(-c2ccccc2)c2cc(-c3ccc(C(F)(F)F)nc3)ccc2[nH]1`, the growth is 94.5% (inactive).

Regarding `O=C(N/N=C/c1cc2ccccc2n2nnnc12)Nc1ccccc1`, the growth is 91.8% (inactive).

For `Cc1cccc(N=Nc2cccc(C)c2)c1`, the growth was 125% (inactive).

As to `CCO/C=N/C1=C(C#N)C(c2ccc(Cl)cc2)c2c(c3ccc(C)cc3[nH]c2=O)O1` (stereo not given), the growth is 88.6% (inactive).

Take `Cc1nc2c(c(=O)[nH]1)C(c1ccccc1)c1ccc3ccccc3c1O2` (stereo not given): the growth was -2.8% (active).

For `COc1ccc(-c2cc(=O)oc3c4c(ccc23)OCN(Cc2ccc(F)cc2)C4)cc1`, the growth is 47.9% (inactive).

As to `Cn1c(=O)[nH]c(=O)c2nc3c(nc21)-c1ccccc1C3=O`, the growth was 101% (inactive).

With `CC(O)c1cc[cH-]c1.[Fe+2].c1cc[cH-]c1` (stereo not given), the growth is 92.9% (inactive).

Take `Cc1ccc(S(=O)(=O)N/N=C2\CC3CCC2(C)C3(C)C)cc1` (stereo not given): the growth was 116% (inactive).

In the case of `Cc1ccc(Nc2nc(-c3ccc(F)cc3)c(C#N)c(=O)n2C)cc1`, the growth was 90.1% (inactive).

With `CN1CCc2c(sc3nc4n(-c5ccc(Cl)cc5)c(=O)[nH]n4c(=O)c23)C1`, the growth is 89.3% (inactive).

For `CCN(CC)c1ccc2nc3ccc(N=Nc4ccc(O)cc4)cc3[n+](-c3ccccc3)c2c1`, the growth is 21.8% (inactive).

Take `COc1ccc2c(c1)CC/C(=C\c1ccc(OCC(=O)Nc3nc4ccccc4s3)cc1)C2=O`: the growth was 87.6% (inactive).

For `CCOC(=O)c1cc(C(=O)c2ccc(Cl)cc2)n2ccc(-c3cc[n+](CC(=O)c4ccc(OC)cc4)cc3)cc12`, the growth was 24.9% (inactive).

`O=C(/C=C/C12c3ccccc3C(c3ccccc31)C1C(=O)NC(=O)C12)c1ccc(Cl)cc1` (stereo not given): the growth is -6.98% (active).

With `CC(=O)NC(O)C(Cl)Cl` (stereo not given), the growth is 105% (inactive).

With `Cc1nc2cc(Nc3nc(Cl)nc(Nc4ccc(F)cc4)n3)ccc2n1Cc1ccccc1`, the growth was 53.2% (inactive).

For the origin of these results see PubChem BioAssay (NCI).
